# Source: the supplement of paper PMC11417369
# The full ranking holds about 25,000 sequences; the median of “ln(normalized median fluorescence intensity)” is about 9.3, and the highest 2% start at about 10. For the sample, the highest values were picked, then their nearest neighbours and some sequences at random.
# System: PF3D7_0420300 AP2 domain 1 (GST-tagged)
# Experiment: gcPBM binding intensity (ln(normalized median fluorescence intensity)); higher = stronger DNA binding
# How it was run: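 In this array assay, P. falciparum DNA-binding domains with a GST tag, expressed in E. coli, were applied for 1 h to primer-extended double-stranded 36-bp intergenic genomic probes and negative controls on an Agilent 4 × 180k array. Bound protein was visualised with Alexa488 anti-GST antibody at 488 nm. Binding intensity is the highest Masliner-normalised natural-log median intensity across replicate spots of either probe orientation.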
row,Sequence,gcPBM binding intensity (ln)
1,AAGAGAAATGGGCACACACACACATATTATATATAT [CACACA_site1531],10.1
2,TATTTACACAAAATAAAATATATTATATATATATAT [TGCATGCA_negctrl_site381],8.93
3,GACAATTATATGTAGGTGCATATACAAATTTTTTAA,9.11
4,ATTTATTCATTTGGGTGTACTATTTAAAAAAAACAA [XGTACX_site498],9.18
5,AAAATAATAAATAAATGTACATATATATATATATAT [XGTACX_site3078],9.1
6,TATATTTTATATATGGTGCAACTTTTATTTAAATAA,8.77
7,GTATATATATATATATGTACTAATTAGTAGTTTACG [XGTACX_site6274],9.25
8,AACAAAATTGAAGGAACACACATACAGATATATATA [CACACA_site4264],9.81
9,AAAAAAAAAAAACACACACACACAAATATATAAAAA [CACACA_site1171],10.1
10,CAAAAGGATATGCACACACACACACGGATATTTATA [CACACA_site7099],10.2
11,AATTAATATTTAAATTGTACATGAACATTTTAATGT [XGTACX_site462],8.97
12,AGTGGACTTTTTTTTTTTTTTTTTTTTTTTTTATTA [CACACA_negctrl_site547],9.2
13,ACCGTGGGAGGACACACACACACACGCACATATATA [CACACA_site6289],10.3
14,TATACAATATATATAACACACATATTTATATAAAAT [CACACA_site5061],9.57
15,GTTCATAAATTAAACACACACACACCGCTGGATACC [CACACA_site5779],10.1
16,CCATAAAAAGGATACACACACACACCCACATATATA [CACACA_site903],10.2
17,TATATTTATTATAACACACACATATAAATATTATAG [CACACA_site6726],9.67
18,AAATAAATAAAAAACACACACAAATAAATAAATATA [CACACA_site2249],10.1
19,CTCTTGTCATTTTGCACACACACATGGATAGGTTAT [CACACA_site5655],10.2
20,AAAGAAGGTAAACACACACACACACCGACAAAAAAA [CACACA_site9255],10.3
21,AGCACAAGCACAAGCACACATTTATATATAAATACA [CACACA_site4642],9.42
22,ATATATATATAATAAGTGCAAAAAAAAGAAAAAAAT,9.74
23,TTTTTTTTTTTTAATTAACACACATAAATATATATA [CACACA_site9077],9.11
24,TACACCCACCAACACACACACACACCCAAAAAAAAA [CACACA_site498],10.1

row,Sequence,gcPBM binding intensity (ln)
1,ATAAAAAGGAAACACACACACACACCCATATATATA [CACACA_site904],10.2
2,ATGTGATGTTATATATGTACTTATTTTTTAATAAGG [XGTACX_site1786],9.25
3,ATAATCCTTAAACACACACACACACTAATAAATAAA [CACACA_site8052],10.2
4,TATATTAAAAAAAAATGTACATATATATAATATATA [XGTACX_site1935],9.19
5,AAAAAAAAAAAATAATGTACATATGTATTTGAGAAA [XGTACX_site3572],9.23
6,CATATTTGTGGACACACACACATATTTATATATATA [CACACA_site5887],9.75
7,ATTATCTATCGTTTTTGTACTTACACCTTAATACAA [XGTACX_site7337],9.58
8,AAAAGATGCGCATACACACAGATGAATAACAAAAAA [CACACA_site6865],9.74
9,AGGCTCATTTTTTTTAGTACATCAAAAAAAAAAAAA [TGCATGCA_negctrl_site591],8.7
10,CAAAAAAAATTATACACACACACACCCATATATATA [CACACA_site1044],10.2
11,ATAATAATATAAAAATGTACATATATTTATAATTGT [XGTACX_site3429],9.23
12,TGCAACAAAATAAACACACACACACTAACACAAAAA [CACACA_site7567],10.1
13,TCTTTTAAATAACAACATAAATAAATAAATAAATAA [GTGCAC_negctrl_site319],9.01
14,ATAAATAATATAAATACACACTAAAAAAAATATATA [CACACA_site4456],9.7
15,TAGATACATAAACACACACACACATACATATATACA [CACACA_site9139],10.3
16,TACAGACATAGACACACACACACGCATAAAAAAAAA [CACACA_site6820],10.1
17,TATATATACATATACACACACACACCGATATATATA [CACACA_site8706],10.2
18,ATATATATATATATATGTACTCATATTTTATTATTT [XGTACX_site898],9
19,AAGAAAATTGTCTGAAGTACAAAACATTAATAATAT [XGTACX_site4864],9.27
20,ATACAGAAAAAAAACACACACACATAATATACATAC [CACACA_site1933],10.1
21,TAAGGATAAATAAAATGAAATGAAATAAATAAATGA [XGTACX_negctrl_site539],9.24
22,GGCATACACGAACACACACACACACGCACATATATA [CACACA_site6426],10.3
23,TAATTATGCAGACACACACACACACGCAACTAAAAA [CACACA_site7253],10.1
24,CAAATACATGGACACACACACATATACAGATATATA [CACACA_site5854],10

row,Sequence,gcPBM binding intensity (ln)
1,AATGTGTAGACACGCACACACAAAAAAATATTTATA [CACACA_site7384],9.6
2,GTAATATCAATATAAAGTACACACTATAGTATGTAT [XGTACX_site4714],9.52
3,CACAGACACGGACACACACACACACCCACATATATA [CACACA_site4355],10.3
4,TCATTCATATGTTACACACACACACGCACATAAAAA [CACACA_site7514],10.3
5,AAAAAAAATATGAAAACACACATATATAAATAAATA [CACACA_site113],9.55
6,AACTTGTATATATACACACACACACTATCTTTTTTT [CACACA_site8601],10.2
7,TATTGTATGGTAGGATATGATGTTATTTGTTATAAT [CACACA_negctrl_site202],9.45
8,AAGGATATAACATACACACACACACCGATATATATA [CACACA_site6136],10.2
9,AAGTAAAAAAATAGCACACACACAAAAACACAGACA [CACACA_site4839],10.2
10,ATATAAAATATTACGTGTACACATAAATAAAAATAA [XGTACX_site3746],9.41
11,CATTTATTTTTGTTCTGTACATAAAGATGAACAAAA [XGTACX_site6797],8.81
12,ATTACATAACAATATACACACTATTGATTAAAGAGA [CACACA_site5602],9.56
13,ATACATCAAGGACACACACACACACCCACACCCACA [CACACA_site8013],10.3
14,CATACCTATAGACACACACACACACGCACGCACAAA [CACACA_site6374],10.2
15,AATTCTTTCATATATTGTACGTATTCCCATAAAATA [XGTACX_site5923],9.36
16,TATAAGAATAAAAAGGGTACATAAAATAATAATATA [XGTACX_site2355],9.55
17,GGACAACAAACAAACACACACAAAAAAAAAATAAAA [CACACA_site3791],9.84
18,TACATACATACATACATACACACATATATATATATA [CACACA_site1996],9.45
19,TACATACATACATACACACACACATATATATACATA [CACACA_site853],10.1
20,ACATATTCATATGGAAGTACGATAATGTAGTCATAT [XGTACX_site7080],9.37
21,TACACAAACAGACACACACACACACGCGCACAAAAA [CACACA_site7192],10.2
22,GTAATACACAGACACACACACATACACATATTTATA [CACACA_site7313],10
23,TATAATAGTTCATAGGTGCAATATAATAAATTTATA [GTGCAC_site9573],9.13
24,TAATATTTTATTTTTGTTGTGGATCCAAAAAAAAAA [CACACA_negctrl_site846],8.76

row,Sequence,gcPBM binding intensity (ln)
1,TGCACAAAATTATGCACACACCTAAAATTAATTTTT [CACACA_site5596],9.46
2,ATATAAAGAAAAGGAACACACAAATATATATATATA [CACACA_site463],9.57
3,CTTTTTTTTTTGTATTGTACTTTATTTTTACATCGT [XGTACX_site2918],9.65
4,CGCATACACCAACACACACACACATATATATATATA [CACACA_site635],10.2
5,TATAATCCATAAGAAGCACACACATATATATATATT [CACACA_site8394],9.76
6,AACATACATAGACACACACACACACGCACACGCACA [CACACA_site6373],10.3
7,AATTTTATATATATATGTACATATTTATATGCTTAT [XGTACX_site8180],9.4
8,TTAAACCGTGGGAGCACACACACACCCAGACACATA [CACACA_site4337],9.86
9,TGTAGTCTGGAGAAAAGTACATAGTATCTGGTAACA [XGTACX_site4940],9.2
10,ATAAATATCATATATATACACACGTAATACATAATA [CACACA_site4001],9.56
11,AGAGTATATAAAGTAACACACAATAAAATAAAATAA [CACACA_site2328],9.82
12,CTTCAATTAAAATTCACACATATAAATTAAAATATT [CACACA_site6129],9.06
13,CACAAACAAAAACACACACACACACCGACAAAAATG [CACACA_site5362],10
14,GATAGAAAAAAATAATGTACACACACATATATGTTT [XGTACX_site392],9.72
15,AAAAATATGAAGACACAATATAGAAATAAAAATATA [XGTACX_negctrl_site244],9.44
16,TTTACATATTTATATACACACTTTTGCGTGCGTGGT [CACACA_site6647],9.21
17,TTTTTTGTTAAGTTGGTGCAAACAATAGTTATTGAC,8.95
18,AAAGAAAAATTAACATGTACAAAAATTACTTGTTCA [XGTACX_site6725],9.21
19,ACTTGACACGGACACACACACATATATAAAAAAAAA [CACACA_site4576],9.87
20,ATCAAAAGAAAACACACACACATACATATATATATA [CACACA_site3795],10.1
21,TACTTTTATATGAATACACACAGGAATATATATATG [CACACA_site3568],9.48
22,TTTTTTATAGTACATTACCAAAAAAAAAAAAAAAAA [GTGCAC_negctrl_site549],8.32
23,TACACCAAAAAAAAACGTACAAAATCCCACCCAGAC [XGTACX_site4622],10.6
24,TAAACAGACATACATACACACATACATACAGACATA [CACACA_site6997],9.88
